Test results as given in PubChem BioAssay (NCI).
Compounds without any hit were thinned out: in the full panel of roughly 83,000, 20% have a hit.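 Cells were grown in 96-well plates and exposed to the test compound at a single concentration for 48 hours; results are reported as percent growth, with values below 10 considered active.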 Values without a mark were called inactive. Activity calls are given as the source filed them.

Legend:
Assay in all cases: NCI-60 one-dose screen, 48 h (100 = growth as untreated, 0 = no growth, -100 = all killed)
Conditions in all cases: 10 µM
[1] = system: T-47D breast
[2] = system: BT-549 breast
[3] = system: SW-620 colon
[4] = system: MCF7 breast
[5] = system: HCC-2998 colon
[6] = system: KM12 colon
[7] = system: MDA-MB-468 breast
[8] = system: HCT-116 colon

Row | SMILES | growth [1] | growth [2] | growth [3] | growth [4] | growth [5] | growth [6] | growth [7] | growth [8]
1 | NC(=Nc1ccc(OCCCCCCCCn2ccnn2)cc1)c1ccccc1 | 40% | 56.6% | 32.4% | 13.8% | 23.8% | 18.2% | 24% | –
2 | COc1ccc(/C(CSc2nnc(-c3c[nH]c4ccccc34)n2-c2ccccc2)=N/O)cc1 | 10.4% | 16.5% | 39.4% | 14.5% | 42.4% | 21.2% | 0.589% (active) | 28.1%
3 | O=C(c1ccc(Cl)cc1)C1[C@H](c2ccc(Br)cc2)[C@@H](c2ccccc2)NC12C(=O)Nc1ccc(Cl)cc12 (some centres undefined) | 8.01% (active) | -57.1% (active) | -76.4% (active) | -39.7% (active) | -94.9% (active) | -26.6% (active) | – | 5.1% (active)
4 | CCCn1c(=O)c2[nH]c(-c3ccc(OCc4nc5ccc(F)cc5[nH]4)cc3)nc2n(CCC)c1=O | -17.8% (active) | 6.64% (active) | 17.1% | – | 83.2% | 55.7% | -12.7% (active) | 3.12% (active)
